Measured values taken from PubChem BioAssay AID1159580 (chemical genetic matrix, 2015).
Hit rate of the full screen: of about 5,500 compounds, about 2,000 (36%) were called active. About 18% were inconclusive and are not listed. Cut-off read from the data, not from the text of the source: active = normalized growth mostly below about 0.91 (no sharp cut-off); inconclusive = no clear call, values can overlap the other calls; inactive = mostly above about 0.92. The list shows a part of the results.

Experiment: chemical genetic growth profiling, strain panel (AID 1159580);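 note: tested at 20 µM; growth read once vehicle control cultures reached saturation at 30 °C; 1 = growth at the plate median or of vehicle wells; lower values mean less growth of the strain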
Details: growth OD

Measured: normalized growth

CN(C)CCN(Cc1ccccc1)c1ccccn1
inactive: S. cerevisiae deletion strains, locus YJR075W, strain HOC1, stronger effect = lower value 1.01 | S. cerevisiae deletion strains, locus YKL009W, strain mrt4, stronger effect = lower value 0.993 | S. cerevisiae deletion strains, locus YKL068W, stronger effect = lower value 0.969 | S. cerevisiae deletion strains, locus YKL085W, strain MDH1 (second series), stronger effect = lower value 0.978 | S. cerevisiae deletion strains, locus YKL085W, strain MDH1, stronger effect = lower value 0.978 | S. cerevisiae deletion strains, locus YKL160W, strain elf1, stronger effect = lower value 1.03 | S. cerevisiae deletion strains, locus YKL190W, strain CNB1, stronger effect = lower value 0.983 | S. cerevisiae deletion strains, locus YKR001C, strain vps1, stronger effect = lower value 0.994 | S. cerevisiae deletion strains, locus YKR026C, strain gcn3, stronger effect = lower value 1 | S. cerevisiae deletion strains, locus YKR091W, strain srl3, stronger effect = lower value 1.01 | S. cerevisiae deletion strains, locus YLL001W, strain dnm1, stronger effect = lower value 1.04 | S. cerevisiae deletion strains, locus YLL026W, stronger effect = lower value 1.02 | S. cerevisiae deletion strains, locus YLL041C, strain sdh2, stronger effect = lower value 1.01 | S. cerevisiae deletion strains, locus YLR027C, strain aat2, stronger effect = lower value 1.01 | S. cerevisiae deletion strains, locus YLR039C, strain RIC1, stronger effect = lower value 0.966 | S. cerevisiae deletion strains, locus YLR058C, strain SHM2, stronger effect = lower value 0.999 | S. cerevisiae deletion strains, locus YLR102C, strain apc9, stronger effect = lower value 0.986 | S. cerevisiae deletion strains, locus YLR113W, strain HOG1, stronger effect = lower value 0.909 | S. cerevisiae deletion strains, locus YLR221C, strain rsa3, stronger effect = lower value 0.988 | S. cerevisiae deletion strains, locus YLR258W, strain gsy2, stronger effect = lower value 1.01 | S. cerevisiae deletion strains, locus YLR262C, strain YPT6 (second series), stronger effect = lower value 1.02 | S. cerevisiae deletion strains, locus YLR262C, strain YPT6, stronger effect = lower value 1.01 | S. cerevisiae deletion strains, locus YLR268W, strain sec22, stronger effect = lower value 0.985 | S. cerevisiae deletion strains, locus YLR320W, strain mms22, stronger effect = lower value 1.01 | S. cerevisiae deletion strains, locus YLR330W, strain CHS5, stronger effect = lower value 0.999 | S. cerevisiae deletion strains, locus YLR342W, strain FKS1 (second series), stronger effect = lower value 1.04 | S. cerevisiae deletion strains, locus YLR342W, strain FKS1, stronger effect = lower value 1.02 | S. cerevisiae deletion strains, locus YLR357W, strain rsc2, stronger effect = lower value 1.03 | S. cerevisiae deletion strains, locus YLR370C, strain arc18, stronger effect = lower value 1.03 | S. cerevisiae deletion strains, locus YLR371W, strain rom2, stronger effect = lower value 0.976 | S. cerevisiae deletion strains, locus YLR384C, strain iki3, stronger effect = lower value 1.01 | S. cerevisiae deletion strains, locus YLR418C, strain cdc73, stronger effect = lower value 1.02 | S. cerevisiae deletion strains, locus YML016C, strain PPZ1, stronger effect = lower value 1.01 | S. cerevisiae deletion strains, locus YML032C, strain rad52, stronger effect = lower value 0.978 | S. cerevisiae deletion strains, locus YML120C, strain ndi1, stronger effect = lower value 1.02 | S. cerevisiae deletion strains, locus YML124C, strain tub3, stronger effect = lower value 0.988 | S. cerevisiae deletion strains, locus YMR058W, strain fet3, stronger effect = lower value 1.02 | S. cerevisiae deletion strains, locus YMR078C, strain ctf18, stronger effect = lower value 0.988 | S. cerevisiae deletion strains, locus YMR125W, strain sto1, stronger effect = lower value 1.02 | S. cerevisiae deletion strains, locus YMR129W, stronger effect = lower value 1 | S. cerevisiae deletion strains, locus YMR205C, strain PFK2, stronger effect = lower value 1.04 | S. cerevisiae deletion strains, locus YMR223W, strain ubp8, stronger effect = lower value 1.02 | S. cerevisiae deletion strains, locus YMR231W, strain pep5, stronger effect = lower value 1 | S. cerevisiae deletion strains, locus YMR263W, strain SAP30, stronger effect = lower value 0.976 | S. cerevisiae deletion strains, locus YMR307W, strain GAS1, stronger effect = lower value 1.06 | S. cerevisiae deletion strains, locus YNL067W, strain RPL9B, stronger effect = lower value 0.985 | S. cerevisiae deletion strains, locus YNL071W, strain lat1, stronger effect = lower value 1.01 | S. cerevisiae deletion strains, locus YNL128W, strain TEP1, stronger effect = lower value 0.987 | S. cerevisiae deletion strains, locus YNL153C, strain GIM3, stronger effect = lower value 0.995 | S. cerevisiae deletion strains, locus YNL183C, strain NPR1, stronger effect = lower value 0.942 | S. cerevisiae deletion strains, locus YNL209W, strain ssb2, stronger effect = lower value 1 | S. cerevisiae deletion strains, locus YNL233W, strain BNI4, stronger effect = lower value 1.01 | S. cerevisiae deletion strains, locus YNL248C, strain rpa49, stronger effect = lower value 1 | S. cerevisiae deletion strains, locus YNL250W, strain rad50, stronger effect = lower value 0.96 | S. cerevisiae deletion strains, locus YNL271C, strain bni1, stronger effect = lower value 0.953 | S. cerevisiae deletion strains, locus YNL298W, strain CLA4, stronger effect = lower value 0.994 | S. cerevisiae deletion strains, locus YNL307C, strain MCK1, stronger effect = lower value 0.989 | S. cerevisiae deletion strains, locus YNL322C, strain KRE1 (second series), stronger effect = lower value 1.02 | S. cerevisiae deletion strains, locus YNL322C, strain KRE1, stronger effect = lower value 0.987 | S. cerevisiae deletion strains, locus YNR049C, strain mso1, stronger effect = lower value 1.02 | S. cerevisiae deletion strains, locus YNR052C, strain pop2, stronger effect = lower value 0.986 | S. cerevisiae deletion strains, locus YOL006C, strain TOP1, stronger effect = lower value 1 | S. cerevisiae deletion strains, locus YOL012C, strain htz1 1.43 | S. cerevisiae deletion strains, locus YOL147C, strain pex11, stronger effect = lower value 0.978 | S. cerevisiae deletion strains, locus YOR001W, strain rrp6, stronger effect = lower value 1.04 | S. cerevisiae deletion strains, locus YOR061W, strain CKA2, stronger effect = lower value 0.996 | S. cerevisiae deletion strains, locus YOR069W, strain VPS5, stronger effect = lower value 1 | S. cerevisiae deletion strains, locus YOR070C, strain gyp1, stronger effect = lower value 0.999 | S. cerevisiae deletion strains, locus YOR080W, strain dia2, stronger effect = lower value 1.02 | S. cerevisiae deletion strains, locus YOR083W, strain WHI5, stronger effect = lower value 1.01 | S. cerevisiae deletion strains, locus YOR106W, strain vam3, stronger effect = lower value 1.05 | S. cerevisiae deletion strains, locus YOR136W, strain idh2, stronger effect = lower value 0.997 | S. cerevisiae deletion strains, locus YOR144C, strain elg1, stronger effect = lower value 0.98 | S. cerevisiae deletion strains, locus YOR184W, strain ser1, stronger effect = lower value 1 | S. cerevisiae deletion strains, locus YOR231W, strain MKK1, stronger effect = lower value 0.959 | S. cerevisiae deletion strains, locus YOR265W, strain rbl2, stronger effect = lower value 1 | S. cerevisiae deletion strains, locus YOR270C, strain vph1, stronger effect = lower value 1.02 | S. cerevisiae deletion strains, locus YOR290C, strain snf2, stronger effect = lower value 0.985 | S. cerevisiae deletion strains, locus YOR316C, strain cot1, stronger effect = lower value 0.991 | S. cerevisiae deletion strains, locus YPL051W, strain arl3, stronger effect = lower value 1.02 | S. cerevisiae deletion strains, locus YPL055C, strain LGE1, stronger effect = lower value 1.04 | S. cerevisiae deletion strains, locus YPL078C, strain atp4, stronger effect = lower value 1.04 | S. cerevisiae deletion strains, locus YPL106C, strain sse1, stronger effect = lower value 1.02 | S. cerevisiae deletion strains, locus YPL240C, strain hsp82, stronger effect = lower value 1.01 | S. cerevisiae deletion strains, locus YPL241C, strain CIN2, stronger effect = lower value 0.992 | S. cerevisiae deletion strains, locus YPL256C, strain CLN2, stronger effect = lower value 0.974 | S. cerevisiae deletion strains, locus YPR119W, strain clb2, stronger effect = lower value 0.988 | S. cerevisiae deletion strains, locus YPR141C, strain kar3, stronger effect = lower value 0.965 | S. cerevisiae deletion strains, locus YPR163C, strain tif3, stronger effect = lower value 0.982 | S. cerevisiae deletion strains, locus YPR167C, strain met16, stronger effect = lower value 0.973 | S. cerevisiae deletion strains, strain wtn01, stronger effect = lower value 0.989 | S. cerevisiae strains, strain wild type, stronger effect = lower value 0.999
